Rows were chosen to be rich in hits. Some 1.7% of all compounds tested hit in one or more screens of this group.
Vif imaging – HIV Vif inhibition; AID 602346; 340,000 compounds, 0.35% hits; HEK293T cells, Vif self-association by quenched fluorescence, imaging, 24 h; inhibition, % at 7.49 µM; in the data active = inhibition above about 50%, passing the limit was not always enough
FGF22 binding-1 – binders of recombinant human FGF22 by thermal shift | SYPRO orange fluorescence; percent of sucrose octasulfate shift, DMSO zero | Q9HCT0 | activity (Tm shift, normalised), % at 9.99 µM | 340,000 compounds, 1.5% hits;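 active = mean Tm shift, scaled 0 neutral to 100 positive control, at about 1.3% or above, every replicate too, limit read from the data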
Target sequence (Q9HCT0 whole entry, looked up): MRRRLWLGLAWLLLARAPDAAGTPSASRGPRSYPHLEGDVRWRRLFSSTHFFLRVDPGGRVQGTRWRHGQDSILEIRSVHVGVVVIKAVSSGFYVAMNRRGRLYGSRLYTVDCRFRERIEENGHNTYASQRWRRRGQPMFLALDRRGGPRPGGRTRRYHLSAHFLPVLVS
CFTR F508del cor – CFTR F508del correction in bronchial cells; CFBE cells, YFP halide quenching; stimulated with forskolin plus potentiator P3; % fluorescence drop versus neutral controls; 350,000 compounds, 0.36% hits; AID 720511; activity (quench increase), % at 7.58 µM;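 active = mean added fluorescence quench of at least 8% versus neutral control, with both replicates also reaching 8%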;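 also: cells transiently co-express mutant CFTR-F508del with the halide-sensitive YFP; corrector assay measuring rescue of mutant channel to the surface after 24 h compound exposure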
FGF22 binding-2 – FGF22 (human) binding in thermal shift; thermal shift activity, °C (ΔTm) at 38 µM; AID 720646; recombinant FGF22 thermal shift, SYPRO orange fluorescence; 1,000 compounds, 2% hits; shares compounds with FGF22 binding-1;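 active = fitted rise in melting shift crosses a set limit at or below the top valid dose tested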
FGF22 TSA – binds human FGF22 shifting its melting temperature; shares compounds with FGF22 binding-1; 50 tested, under 10 active; Tm shift (activity), % at 38 µM; Thermal shift assay, SYPRO orange, melting temperature shift;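 active = compounds whose fitted dose curve of melting temperature shift rises past a set threshold within the tested doses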
SYPRO no-protein – shows thermal shift signal without protein, FGF22 counter-screen; shares compounds with FGF22 binding-1; compound-only SYPRO orange thermal shift counter-screen, no protein; AC50, µM (titrated, usually from 38 µM); 1,000 compounds, 2% hits;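 active = rising signal whose fitted curve reaches the 0.54 level within the top valid dose, showing a melting point, actives reach about 13 µM in these data; inactive = the rest, including activity in the opposite direction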; also: value is where the raw curve crosses a fixed level and not half-maximal
Numbers without * were called inactive; [ ] = dose if it differs, or a comment.

Results for CC(=O)N(C)C[C@H]1Oc2ncc(C3=CCCC3)cc2C(=O)N([C@@H](C)CO)C[C@H]1C ?
FGF22 binding-1: 0; CFTR F508del cor: -6

What do the screens show for `CO[C@@H]1CN(C)C(=O)c2ccc(NC(=O)c3cnccn3)cc2OC[C@@H](C)N(C(C)=O)C[C@@H]1C`?
FGF22 binding-1: 0; CFTR F508del cor: -1

Results for Cc1cccc(C(=O)NCC(=O)N2CCN(c3ccc(Cl)cc3)CC2)c1 ?
Vif imaging: -12; FGF22 binding-1: 0; CFTR F508del cor: -3

Results for C[C@H](CO)N1C[C@H](C)[C@@H](CN(C)C(=O)Nc2ccccc2)Oc2ccc(NC(=O)NC3CCCCC3)cc2CC1=O ?
FGF22 binding-1: 0; CFTR F508del cor: 1

Results for Cc1cccc(S(=O)(=O)N2C[C@@H]3[C@H](c4ccccc42)[C@H](CO)N3C(=O)C2CC2)c1 ?
FGF22 binding-1: 0; CFTR F508del cor: 0

Results for O=c1cc[nH]c2ccc(Cl)cc12 ?
Vif imaging: 0; FGF22 binding-1: 72*; CFTR F508del cor: 0; FGF22 binding-2: 0.18; SYPRO no-protein: inactive

Results for COc1ccccc1NS(=O)(=O)c1cccc(NC(=O)Nc2ccccc2)c1 ?
Vif imaging: -1; FGF22 binding-1: 0; CFTR F508del cor: 3

What do the screens show for `C=CCN(C(=O)c1csnn1)C(C(=O)NC1CCCCC1)c1ccc(C)cc1` (configuration not stated)?
Vif imaging: 11; FGF22 binding-1: 0; CFTR F508del cor: 1

How did O=C(Nc1ccccc1)N[C@H]1CC[C@H](CCNS(=O)(=O)c2cccc(F)c2)O[C@H]1CO do in these assays?
FGF22 binding-1: 0; CFTR F508del cor: -2

How did O=C(OCC(=O)c1ccc(Cl)s1)c1ccc2ccccc2n1 do in these assays?
Vif imaging: -2; FGF22 binding-1: 1.7*; CFTR F508del cor: -1; FGF22 binding-2: 0.031; SYPRO no-protein: inactive

Results for CNC[C@H]1Oc2ccc(NC(=O)Nc3ccccc3)cc2C(=O)N([C@@H](C)CO)C[C@H]1C ?
FGF22 binding-1: 0; CFTR F508del cor: -3

What do the screens show for `COCC(=O)Nc1ccc2c(c1)C(=O)N(C)C[C@@H](OC)[C@@H](C)CN(C(=O)c1ccccc1)[C@H](C)CO2`?
FGF22 binding-1: 0; CFTR F508del cor: -1

Results for CC[C@H]1CN2CCc3cc(OC)c(OC)cc3C2C[C@@H]1C[C@H]1NCCc2cc(OC)c(OC)cc21 (some centres not stated) ?
Vif imaging: -1; FGF22 binding-1: 0; CFTR F508del cor: -10

Results for COc1ccc(OC)c(NC(=O)CSc2nnc(-c3ccco3)o2)c1 ?
Vif imaging: 4; FGF22 binding-1: 0; CFTR F508del cor: 3

Results for NC(=O)c1ccsc1NC(=O)COC(=O)Cc1c[nH]c2ccccc12 ?
Vif imaging: -10; FGF22 binding-1: 1.8*; CFTR F508del cor: 1; SYPRO no-protein: inactive

What do the screens show for `Cc1cc(C([O-])=C(C(=S)Nc2ccccc2)[n+]2ccccc2)c(C)n1-c1ccccc1`?
Vif imaging: -1; FGF22 binding-1: 0; CFTR F508del cor: 1

What do the screens show for `CSCCC(NS(=O)(=O)c1ccc(Cl)c(Cl)c1)C(=O)O` (configuration not stated)?
Vif imaging: 20; FGF22 binding-1: 1.4*; CFTR F508del cor: 0; FGF22 binding-2: -0.094; SYPRO no-protein: inactive

Results for COc1ccc(S(=O)(=O)N(C(C)=O)c2ccc(OC(C)=O)c3ccccc23)cc1[N+](=O)[O-] ?
Vif imaging: -27; FGF22 binding-1: 1.5*; CFTR F508del cor: -2; FGF22 binding-2: -0.014; SYPRO no-protein: inactive

Results for CCCCNC(=O)c1onc(CSc2ccc(C(C)C)cc2)c1C(=O)O ?
Vif imaging: -9; FGF22 binding-1: 1.5*; CFTR F508del cor: 2; FGF22 binding-2: -0.034; SYPRO no-protein: inactive

How did COc1ccc(NC(=O)CCCN2C(=O)CN(C)C2=O)c(OC)c1 do in these assays?
Vif imaging: -3; FGF22 binding-1: 15*; CFTR F508del cor: -3; SYPRO no-protein: inactive

What do the screens show for `COCC(=O)N(C)C[C@H]1Oc2cc(C#CCN(C)C)ccc2S(=O)(=O)N([C@@H](C)CO)C[C@H]1C`?
FGF22 binding-1: 0; CFTR F508del cor: 4

What do the screens show for `COc1ccc(Br)cc1/C=N/NC(=O)c1cc(OC)c(OC)c(OC)c1`?
Vif imaging: -5

What do the screens show for `O=C(C(=O)N1CCC(CNS(=O)(=O)Cc2ccccc2)CC1)c1cccs1`?
FGF22 binding-1: 27*; CFTR F508del cor: -2; FGF22 binding-2: 0.071; SYPRO no-protein: inactive

Results for Cc1ccc(S(=O)(=O)N(C)C[C@H]2Oc3ccc(NC(=O)NC4CCCCC4)cc3CC(=O)N([C@@H](C)CO)C[C@H]2C)cc1 ?
FGF22 binding-1: 0; CFTR F508del cor: -2

What do the screens show for `C[C@H]1CN([C@@H](C)CO)C(=O)c2cccc(NS(=O)(=O)c3cn(C)cn3)c2O[C@@H]1CN(C)CC1CC1`?
FGF22 binding-1: 0; CFTR F508del cor: 0

Results for CCC(NC(=O)N(Cc1ccccc1)Cc1ccc2c(c1)OCO2)(C(F)(F)F)C(F)(F)F ?
Vif imaging: 2

What do the screens show for `C[C@H]1CCCCO[C@H](CN(C)C)[C@@H](C)CN([C@@H](C)CO)C(=O)c2cc(NC(=O)CCC(F)(F)F)ccc2O1`?
FGF22 binding-1: 0; CFTR F508del cor: -2

How did C[C@@H]1CN([C@@H](C)CO)C(=O)c2cccc(NC(=O)CCCCCC(=O)Nc3ccccc3N)c2O[C@@H]1CN(C)C(=O)Nc1ccc2c(c1)OCO2 do in these assays?
FGF22 binding-1: 0; CFTR F508del cor: 0

What do the screens show for `CCS(=O)(=O)N[C@@H]1CC[C@H](CC(=O)Nc2ccc(-c3ccccc3)cc2)O[C@@H]1CO`?
FGF22 binding-1: 1.2*; CFTR F508del cor: -2; FGF22 binding-2: 0.14[35 µM]; SYPRO no-protein: inactive

How did CC(C)C#Cc1ccc([C@H]2[C@H](CO)N3C(=O)CN(C(=O)C4CCCCC4)C[C@@H]23)cc1 do in these assays?
FGF22 binding-1: 1.6*; CFTR F508del cor: 0; FGF22 binding-2: 0.47; SYPRO no-protein: inactive

How did Cc1cccc(S(=O)(=O)N2CCCCN3[C@H](CO)[C@@H](c4ccc(C#C[C@H](C)O)cc4)[C@@H]3C2)c1 do in these assays?
FGF22 binding-1: 0; CFTR F508del cor: -2

What do the screens show for `CC(C)CCNC(=O)c1onc(CSc2ccncc2)c1C(=O)NCCC(C)C`?
Vif imaging: -4; FGF22 binding-1: 18*; CFTR F508del cor: 0; FGF22 binding-2: 0.095; SYPRO no-protein: 8.3µM*
